Data from PubChem BioAssay (NCI).
Several values for one entry are separate records, joined by “and”; a condition that tells them apart may be missing. Equal values may be shown once. About 83,000 compounds went through this panel and 20% of them were active in at least one assay; those are over-represented in the sample as a whole.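 Testing used 96-well plates and a 48-hour single-concentration exposure. Example: -40 means 40% of the starting cells died.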

What was measured:
Experiment in all cases: NCI-60 one-dose screen, 48 h (100 = growth as untreated, 0 = no growth, -100 = all killed)
Conditions in all cases: 10 µM unless noted; active means growth percent below 10; inactive means the rest
[1] = tested on: SR leukemia
[2] = tested on: RPMI-8226 leukemia
[3] = tested on: OVCAR-8 ovarian
[4] = tested on: OVCAR-5 ovarian
[5] = tested on: OVCAR-4 ovarian
[6] = tested on: SK-OV-3 ovarian
[7] = tested on: IGROV1 ovarian
[8] = tested on: OVCAR-3 ovarian
[9] = tested on: HS 578T breast
[10] = tested on: NCI/ADR-RES ovarian
[11] = tested on: T-47D breast
[12] = tested on: BT-549 breast
[13] = tested on: MDA-MB-435 melanoma
[14] = tested on: SW-620 colon
[15] = tested on: MCF7 breast
[16] = tested on: HCT-116 colon
[17] = tested on: HCC-2998 colon
[18] = tested on: KM12 colon

Measured: growth

CCCCNC(=O)c1ccccc1C
inactive: [1] 85.3% | [2] 99.7% | [3] 107% | [4] 94.4% | [5] 104% | [6] 97.3% | [7] 96.2% | [8] 105% | [9] 104% | [10] 99.3% | [11] 96.9% | [12] 94.1% | [13] 97.9% | [14] 104% | [15] 89.8% | [16] 90.2% | [17] 88.3% | [18] 101%

COc1cc2c(cc1O)C(=O)CCCC2
inactive: [1] 102% | [2] 104% | [3] 117% | [4] 92.8% | [5] 93.6% | [6] 108% | [7] 64.7% | [8] 101% | [9] 110% | [10] 94.5% | [11] 94.8% | [12] 78% | [13] 99.2% | [14] 92.9% | [15] 91.2% | [16] 99.2% | [17] 74.7% | [18] 89%

S=c1nn[nH]n1C1CCCCC1
inactive: [1] 101% | [2] 109% | [3] 95.4% | [4] 117% | [5] 109% | [6] 137% | [7] 104% | [8] 104% | [9] 95.7% | [10] 112% | [11] 124% | [12] 125% | [13] 102% | [14] 99.8% | [15] 101% | [16] 101% | [17] 113% | [18] 110%

O=C(O)c1c2c(nc3ccccc13)Cc1ccccc1-2
inactive: [1] 94.9% and 98% | [2] 97% and 84.1% | [3] 96.3% and 96.2% | [4] 109% and 88.1% | [5] 116% and 97.6% | [6] 99.7% and 102% | [7] 121% and 85.6% | [8] 102% and 95.6% | [9] 94.1% and 84.2% | [10] 107% and 95.7% | [11] 97.3% and 98.5% | [12] 103% and 88.1% | [13] 112% and 96.6% | [14] 99.3% and 90.1% | [15] 97.3% and 92% | [16] 95.6% and 104% | [17] 98.3% and 99.9% | [18] 97.8% and 98.9%

OCc1ccccc1F
inactive: [1] 92.6% | [2] 106% | [3] 83.3% | [4] 76.9% | [5] 97.5% | [6] 87% | [7] 85.7% | [8] 132% | [9] 109% | [10] 75.7% | [11] 95.9% | [12] 82.4% | [13] 97.6% | [14] 58% | [15] 72.2% | [16] 58.2% | [17] 93.2% | [18] 107%

O=[N+]([O-])c1ccc(N/N=C/C2CCCCCC2)c([N+](=O)[O-])c1
inactive: [1] 82.9% | [2] 90.3% | [3] 102% | [4] 99.1% | [5] 98.5% | [6] 102% | [7] 91% | [8] 99.8% | [9] 96.9% | [10] 104% | [11] 84% | [12] 91% | [13] 87.6% | [14] 79% | [15] 94.8% | [16] 103% | [17] 106% | [18] 71.6%

Cc1cnc(N)s1
inactive: [1] 101% | [2] 95.9% | [3] 92.8% | [4] 90.7% | [5] 103% | [6] 89.7% | [7] 103% | [8] 105% | [9] 89.4% | [10] 101% | [11] 90.2% | [12] 100% | [13] 104% | [14] 103% | [15] 95.4% | [16] 95.8% | [17] 92% | [18] 103%
